Values joined by “and” are separate entries in the source; they are usually repeats but may differ in a detail not shown here. Equal entries are not always repeated. Records with an inconclusive call do not appear. Values without a mark were called inactive. Active and inactive are the calls of the source. The call rests on the fitted dose curve; in most records, active means well fitted curve in the direction sought with a large enough effect; inconclusive means small, poorly fitted or top-dose-only effect, or another doubt; inactive means no such curve, though single readings can be large; an effect the other way counts as inactive or inconclusive.

The nature of test [1]: Viability qHTS for spleen associated tyrosine kinase inhibitor (SYKi) naive MV4-11 cells (AID 1963823). Further: nearly all actives have a fitted effect of over 40% in size. Further: potency means the concentration at half of the fitted maximal effect. In a few lines:
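Cells: MV4-11, SYK inhibitor naive, 500 per well. Treatment: library compounds, 72 hr, 37 C, 5% CO2. Read-out: CellTiter-Glo luminescence after 10 min RT.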

Test [2] can be described thus: Viability qHTS for spleen associated tyrosine kinase inhibitor (SYKi) drug resistant MV4-11 cells (AID 1963824). Further: nearly all actives have a fitted effect of over 35% in size. Further: potency means the concentration at half of the fitted maximal effect. In a few lines: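 SYK inhibitor-resistant MV4-11 AML cells, 500 per well, added to predispensed compounds and incubated 72 hr at 37 C, 5% CO2. Viability measured by CellTiter-Glo luminescence after 10 min at room temperature.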
Background: In qHTS, concentration-response curves come from the screen itself.

Test [3] is described as follows: Quantitative highthroughput screen to assess conditional lethalithy of NOMO1 cells grown in Human Plasma-Like Medium with dialyzed fetal bovine serum (HPLM+ds) (AID 1963878). Further: nearly all actives have a fitted effect of over 35% in size. Further: potency means the concentration at half of the fitted maximal effect.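 On Viability: 100% = DMSO wells and 0% = empty wells on each plate.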 In a few lines: (§1)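 Each medium arm—HPLM with 10% dialyzed FBS, or RPMI1640 with 5 mM glucose and 10% untreated or dialyzed FBS—was screened against an 11-point, 3-fold compound titration for 48 h at 37 °C, with CellTiter-Glo luminescence as endpoint.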

Test [4] is described as follows: Quantitative highthroughput screen to assess conditional lethalithy of SEM cells grown in RPMI1640 with unreated serum (RPMI+s) (AID 1963883). Further: nearly all actives have a fitted effect of over 35% in size. Further: potency means the concentration at half of the fitted maximal effect.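 On Viability: 100% = DMSO wells and 0% = empty wells without cells.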 In a few lines:
as §1

A short description of test [5]: Quantitative highthroughput screen to assess conditional lethalithy of SEM cells grown in RPMI1640 with dialyzed fetal bovine serum (RPMI+ds) (AID 1963884). Further: potency means the concentration at half of the fitted maximal effect; nearly all actives have a fitted effect of over 35% in size. In a few lines:
as §1

A short description of test [6]: Cellular viability qHTS for adrenocortical cancer (ACC) cell line SW-13 (AID 1963989).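 Further: cells grown in serum-free medium with ITS supplement; on the % scale 0 is the no-effect control and ±100 the full control effect; nearly all actives have a fitted effect of over 65% in size.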 Conditions: SW-13 ACC cells viability, CellTiter-Glo, 48 h; activity (max response): stronger effect = lower value. In a few lines:
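Here, serum-free SW-13 cultures were dosed up to 46 uM. Following 48 h, ATP-dependent luminescence (CellTiter-Glo) reported viable cells, and logistic modeling produced IC50 values.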

A short description of test [7]: Cellular viability qHTS for adrenocortical cancer (ACC) cell line NCI-H295R (AID 1963990). Further: nearly all actives have a fitted effect of over 60% in size. Further: potency means the concentration at half of the fitted maximal effect. In a few lines: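 Viability of NCI-H295R after 48 h of treatment (final up to 46 uM) measured through cellular ATP luminescence.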
Test [8] is described as follows: Quantitative highthroughput screen to assess conditional lethalithy of P12 Ichikawa cells grown in Human Plasma-Like Medium with dialyzed fetal bovine serum (HPLM+ds) (AID 1963879). Further: nearly all actives have a fitted effect of over 35% in size. Further: potency means the concentration at half of the fitted maximal effect. On Viability: series mostly up to about 46 µM. Conditions: Potency: viability. In a few lines: as §1
Test [9] is described as follows: Quantitative highthroughput screen to assess conditional lethalithy of P12 Ichikawa cells grown in RPMI1640 with dialyzed fetal bovine serum (RPMI+ds) (AID 1963880). Further: nearly all actives have a fitted effect of over 35% in size. Further: potency means the concentration at half of the fitted maximal effect.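 On Viability: 100% = DMSO wells and 0% = empty wells on each plate.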 The conditions noted are these: Potency: P12-Ichikawa viability. In a few lines: as §1
Test [10] can be described thus: Quantitative highthroughput screen to assess conditional lethalithy of P12 Ichikawa cells grown in RPMI1640 with untreated serum (RPMI+s) (AID 1963881). Further: nearly all actives have a fitted effect of over 35% in size. Further: potency means the concentration at half of the fitted maximal effect.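 On Viability: series mostly up to about 46 µM; 100% = DMSO wells and 0% = empty wells without cells.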 Conditions: Potency: viability. In a few lines: as §1
Test [11] can be described thus: Quantitative highthroughput screen to assess conditional lethalithy of SEM cells grown in Human Plasma-Like Medium with dialyzed fetal bovine serum (HPLM+ds) (AID 1963882). Further: nearly all actives have a fitted effect of over 35% in size. Further: potency means the concentration at half of the fitted maximal effect. On Viability: series mostly up to about 46 µM. In a few lines:
as §1

Turning to `CN(C)c1ccc2cc(C(=O)N[C@@H](CCCN=C(N)CCl)C(=O)NCc3ccccc3)ccc2c1`, the Potency is 5.25 µM (active) in [1]; 4.68 µM (active) in test [2]; 23.5 µM (active) in test [3]; 26.4 µM (active) in test [4]; 26.4 µM (active) in test [5]. The activity (max response) in test [6] was -6.76%. Moreover, the Potency result in test [7] was “inactive”.

As for `C[C@H](Cc1ccc(O)c(O)c1)[C@@H](C)Cc1ccc(O)c(O)c1`, the Potency is 1.46 µM (active) in test [1]; 1.86 µM (active) and 1.03 µM (active) in test [2]; 20.9 µM (active) in test [8]; 16.6 µM (active) in [9]; 18.7 µM (active) in [10].

As for `O=C(C1CCCCC1)N1CC(=O)N2CCc3ccccc3C2C1` (stereo unspecified), the Potency entry in [1], in test [2], in test [3] and in test [7] was “inactive” each time. Also, the Potency in test [4] was 0.332 µM (active). Further, in test [6], the activity (max response) was -9.94% and -6.75%.

`CC1=C(C(=O)Nc2cc3cn[nH]c3cc2F)C(c2ccc(Cl)cc2F)N=C(c2ccnc(Cl)c2)N1` (stereo unspecified): the Potency was 4.61 µM (active) in [1]; 4.61 µM (active) and 5.9 µM (active) in test [2]; 20.9 µM (active) in test [8]; 20.9 µM (active) in [9]; 18.7 µM (active) in test [10]; 16.6 µM (active) in test [11]. The Potency in test [4] was 18.7 µM (active); in [5], 16.6 µM (active); in test [7], 25.1 µM (active).

As for `CO[C@@H]1[C@@H](OC(N)=O)[C@@H](O)[C@H](Oc2ccc3c(O)c(NC(=O)c4ccc(O)c(CC=C(C)C)c4)c(=O)oc3c2C)OC1(C)C`, the Potency entry in test [1], in test [2], in test [8], in [9], in test [10] and in [11] was “inactive” throughout. Moreover, the Potency result in test [4] and in test [7] was “inactive” each time. The activity (max response) in test [6] is 15.7% and -3.94%.

These data come from PubChem BioAssay (NCATS).
